Screening data deposited in PubChem BioAssay by National Center for Advancing Translational Sciences (NCATS).
An excerpt weighted towards active compounds, which were near 2.1% of everything screened.
TDP43 rescue: inhibitors of TDP-43 toxicity in yeast; TDP-43 expressing yeast growth rescue, BacTiter-Glo, 24 h; Potency, µM (highest dose often 46.1 µM), most hits filed as activators; 410,000 compounds, 1.8% hits; AID 652104; further: nearly all actives have a fitted effect of over 50% in size
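Yeast cells expressing TDP-43 under galactose induction are exposed to compounds for 24 hr at 30 deg C. BacTiter-Glo luminescence measures growth, so protective compounds score as activators.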
Abeta rescue: A-beta toxicity reversal in yeast | yeast expressing A-beta42, growth rescue, OD600, 48 h; response scale: 0% DMSO, 100% iron-clioquinol control | Potency, µM (series often up to 46.1 µM), most hits filed as activators | 410,000 compounds, 0.063% hits | AID 1347071; further: nearly all actives have a fitted effect of over 55% in size
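Yeast A-beta toxicity model in growth medium with pinned compounds, 48 h at 30 C; growth read as absorbance at 600 nm. Normalized to FeCl3/clioquinol equimolar mix (positive) and DMSO (negative).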
aSyn rescue: alpha-synuclein toxicity inhibition in yeast | Yeast expressing alpha-synuclein, growth rescue, BacTiter-Glo, 24 h | Potency, µM (top dose mostly 46.1 µM), hits mostly activators | 370,000 compounds, 0.14% hits; further: nearly all actives have a fitted effect of over 65% in size
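Screening used galactose-induced yeast with toxic alpha-synuclein levels, exposed to compound for 24 hr at 30 deg C. Cell growth, read with BacTiter-Glo luminescence, gave the measured signal.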
FUS suppressor: FUS proteinopathy suppression in yeast; 390,000 compounds, 0.24% hits; AID 1347120; Potency, µM (titrated, usually from 76.6 µM), most hits filed as activators; S. cerevisiae FUS-expressing, growth rescue, OD600, 24 h; further: nearly all actives have a fitted effect of over 55% in size
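Restored growth of FUS-toxic S. cerevisiae, read as 600 nm absorbance after 24 h at 30C in galactose medium (starting OD 0.005). Controls CP55940 and DMSO.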
A number is an active result; [ ] = remark or other dose. The call rests on the fitted dose curve; in most records, active means well fitted curve in the direction sought with a large enough effect; inconclusive means small, poorly fitted or top-dose-only effect, or another doubt; inactive means no such curve, though single readings can be large; an effect the other way counts as inactive or inconclusive.

How did Cn1cnc2c1c(=O)n(Cc1ccc(Cl)cc1Cl)c(=O)n2C do in these assays?
TDP43 rescue: 22.4µM; Abeta rescue: inactive; aSyn rescue: inactive; FUS suppressor: inactive

Results for COc1ccc(CN2C(=O)CCCC2(C)c2nnnn2-c2c(C)cccc2C)cc1OC (stereo unspecified) ?
FUS suppressor: inactive

How did O=C(Nc1ccc(Br)cc1)C1CCCC1 do in these assays?
TDP43 rescue: 11µM; Abeta rescue: inactive; aSyn rescue: inactive; FUS suppressor: inactive

What do the screens show for `Cc1cccc(-c2nc3ccccc3n2Cc2ccccc2)c1`?
TDP43 rescue: 11µM; Abeta rescue: inactive; FUS suppressor: inactive

Results for CC1CCc2sc(C(=O)N(C)CC(=O)Nc3ccc(N4CCOCC4)cc3)cc2C1 (stereo unspecified) ?
TDP43 rescue: inactive; Abeta rescue: inactive; aSyn rescue: inactive; FUS suppressor: inactive

How did Nc1ncnc2c1ncn2C1O[C@H](CO)[C@@H](O)[C@@H]1O (stereo partly specified) do in these assays?
TDP43 rescue: inactive; Abeta rescue: inactive; aSyn rescue: inactive; FUS suppressor: inactive

How did COc1ccc(OCCCC(=O)Nc2nc(-c3ccccn3)cs2)cc1 do in these assays?
TDP43 rescue: 11.2µM; Abeta rescue: inconclusive; aSyn rescue: inactive; FUS suppressor: inactive

Results for Cc1ccc(S(=O)(=O)n2nccc2-c2c(-c3ccccc3)noc2C)cc1 ?
TDP43 rescue: inactive; Abeta rescue: inactive; aSyn rescue: inactive; FUS suppressor: inactive

Results for Cc1ccc(/C(N)=N/OC(=O)c2cccs2)cc1 ?
TDP43 rescue: inconclusive; Abeta rescue: inactive; aSyn rescue: inactive; FUS suppressor: inactive

Results for CCCOc1ccc(CNC(=O)Cn2cc3c(n2)-c2c(oc(C(=O)N4CCOCC4)c2C)CC3)cc1 ?
TDP43 rescue: inactive; Abeta rescue: inactive; FUS suppressor: inactive

How did CCCC[C@H]1C2CC(OC(=O)Nc3cccc(Br)c3)C(C2)[C@H]2CCCCN21 (stereo partly specified) do in these assays?
FUS suppressor: inactive

Results for Cc1cc(C)nc(Nc2ccc(C)c([N+](=O)[O-])c2)n1 ?
TDP43 rescue: 20µM; Abeta rescue: inactive; aSyn rescue: inactive; FUS suppressor: inactive

How did O=C(N=c1ccn(-c2nc3ccccc3nc2NS(=O)(=O)c2ccccc2)cc1)c1ccccc1Cl do in these assays?
TDP43 rescue: inactive; aSyn rescue: inactive; FUS suppressor: 25µM

What do the screens show for `CCCN1CNc2c(c(=O)[nH]c(=S)n2CCc2ccc(Cl)cc2)C1`?
aSyn rescue: inactive

What do the screens show for `c1cc2c(cc1Cc1cncc(Cc3ccc4c(c3)OCO4)c1)OCO2`?
aSyn rescue: inactive

Results for COCCN=c1scc(-c2cc(OC)ccc2OC)n1/N=C/c1c[nH]c2ccccc12 ?
TDP43 rescue: 22µM; Abeta rescue: inactive; aSyn rescue: inconclusive; FUS suppressor: inactive

Results for CCC(O)c1cc2c(cc1NC(=O)c1cccc(Br)c1)OCCO2 (stereo unspecified) ?
TDP43 rescue: 12.6µM; Abeta rescue: inactive; aSyn rescue: inactive; FUS suppressor: inactive

What do the screens show for `COc1cccc2cc(C(C)=O)oc12`?
TDP43 rescue: inconclusive; Abeta rescue: inactive; aSyn rescue: inactive; FUS suppressor: inactive

What do the screens show for `CN(CC#Cc1ccccc1)C(N)=NC(=O)/C=C/c1cccc(C(F)(F)F)c1`?
FUS suppressor: inactive

How did CCSC(=O)N1c2ccc(OC)cc2C=CC1C#N (stereo unspecified) do in these assays?
TDP43 rescue: 22µM; Abeta rescue: inactive; aSyn rescue: inactive

Results for CN(C)S(=O)(=O)Oc1ccsc1C(=O)Nc1ccc(Cl)c(Cl)c1 ?
TDP43 rescue: 22.4µM; Abeta rescue: inactive; aSyn rescue: inactive; FUS suppressor: inactive

How did CCOC(=O)C1=CCN(S(=O)(=O)c2ccccc2F)C1c1ccc(Cl)cc1 (stereo unspecified) do in these assays?
TDP43 rescue: 15.8µM; Abeta rescue: inactive; aSyn rescue: inactive; FUS suppressor: inactive

How did Cc1ccc(-c2cn3c(n2)sc2cc(C(=O)NCCC4=CCCCC4)ccc23)c(C)c1 do in these assays?
TDP43 rescue: inactive[9.22 µM]; Abeta rescue: inactive; FUS suppressor: inactive

Results for CCCC1(C)C(C#N)(C#N)C1(C#N)C#N ?
aSyn rescue: 14.6µM

What do the screens show for `COc1cccc(/C=N/c2oc(-c3ccccc3)cc2C#N)c1O`?
TDP43 rescue: 13µM; Abeta rescue: inactive; aSyn rescue: inactive; FUS suppressor: inactive

How did COc1ccc(C2C(C(=O)N3CCN(C=O)CC3)CC(=O)N2c2ccc(OC)cc2)cc1 (stereo unspecified) do in these assays?
FUS suppressor: inactive

How did CCN1CCN(C(=O)CS(=O)(=O)Cc2nc(-c3ccccc3C)oc2C)CC1 do in these assays?
TDP43 rescue: inactive; Abeta rescue: inactive; aSyn rescue: inactive; FUS suppressor: inactive

How did S=C(NCCSCc1ccccc1Cl)Nc1ccccc1 do in these assays?
TDP43 rescue: 13µM; Abeta rescue: inactive; aSyn rescue: inactive; FUS suppressor: inactive

Results for COc1cc(C(=O)Nc2ccc(-c3nc4cc(C)c(C)cc4o3)cc2)cc(OC)c1OC ?
TDP43 rescue: inconclusive; Abeta rescue: inactive; FUS suppressor: inactive

How did Cc1cc(-c2ccc(S(=O)(=O)Nc3ccc(Cl)cc3C)cc2)on1 do in these assays?
TDP43 rescue: 16µM; Abeta rescue: inactive; FUS suppressor: inactive

How did COc1ccc(C(C(=O)N(C)C2CCCC2)N(Cc2ccc(F)cc2)C(=O)c2cc(C)on2)cc1OC (stereo unspecified) do in these assays?
FUS suppressor: inactive

How did COc1ccc(OC)c(NC(=O)C2C3CCC(C3=C(C)C)C2C(=O)O)c1 (stereo unspecified) do in these assays?
TDP43 rescue: 15.8µM; Abeta rescue: inactive; aSyn rescue: inactive; FUS suppressor: inactive

How did COc1ccc(Oc2c(OC)cc([N+](=O)[O-])c3ncccc23)cc1 do in these assays?
TDP43 rescue: 35µM; Abeta rescue: inactive; aSyn rescue: inactive; FUS suppressor: inactive

Results for O=C(CCCc1ccccc1)Nc1nccs1 ?
TDP43 rescue: 11µM; Abeta rescue: inactive; aSyn rescue: inactive; FUS suppressor: inactive

What do the screens show for `Cn1c(=O)c(Cc2ccccc2)c(O)c2ccccc21`?
TDP43 rescue: inactive; Abeta rescue: inactive; aSyn rescue: inactive; FUS suppressor: inactive

What do the screens show for `Cc1ccc(NC(=O)C2CCCN(c3ncnc4onc(C)c34)C2)cc1Cl` (stereo unspecified)?
TDP43 rescue: inactive; Abeta rescue: inactive; FUS suppressor: inactive

What do the screens show for `Cc1ccc(NC(=O)N2CC3CCCN3c3ccccc32)cc1Cl` (stereo unspecified)?
TDP43 rescue: inconclusive; Abeta rescue: inactive; FUS suppressor: inactive

What do the screens show for `CCN1CCSc2ccc(C(=O)NCc3ccccc3Br)cc21`?
TDP43 rescue: inactive; Abeta rescue: inactive; aSyn rescue: inactive; FUS suppressor: inactive

How did CCOc1ccc(NC(=O)CN2C(=O)CC(C)Sc3ccccc32)cc1 (stereo unspecified) do in these assays?
TDP43 rescue: inconclusive; Abeta rescue: inactive; aSyn rescue: inactive; FUS suppressor: inactive

Results for COc1ccccc1CNc1ncnc2c1cnn2-c1ccccc1 ?
TDP43 rescue: 15.8µM; Abeta rescue: inactive; aSyn rescue: inactive; FUS suppressor: inactive

How did COc1ccc(C(=O)NC(=S)NNC(=O)[C@H]2C[C@@H]2c2ccccc2)cc1OC do in these assays?
TDP43 rescue: inactive; Abeta rescue: inconclusive; aSyn rescue: 18µM; FUS suppressor: inactive

Results for CCOC(=O)CSc1nc2cc(OC)c(OC)cc2cc1C#N ?
aSyn rescue: inactive
